Experimental data from PubChem BioAssay.
For some assays here: Entries with a potency or affinity are not part of this list. The source made the active and inactive calls. Unless noted, how the calls were made is not given here.

Assays:
[1] = antimalarial activity against Dd2 strain (AID 2302;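 active means growth inhibition above 50% at the single 2 µM test dose, taken to imply half-maximal potency below 2 µM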;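 further: 0% = DMSO untreated growth and 100% = chloroquine plus artemisinin killed control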); details: P. falciparum Dd2 in RBCs, LDH growth readout, 72 h; at 2 µM; active compounds read high
[2] = human hepatoma cell viability loss – ATP luminescence, cytotoxicity control for P. falciparum antimalarial project, primary screen (AID 2303;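 active means inhibition above 50%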;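 further: 0% = DMSO wells and 100% = digitonin-killed cells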); details: HepG2 viability, 24-48 h, at 10 µM, active compounds read high
[3] = biological target: L-lactate dehydrogenase (Plasmodium falciparum (isolate CDC / Honduras)) (UniProt Q27743); experiment: PfLDH activity inhibition – cell lysate, 3D7 strain, counter-screen for P. falciparum growth inhibition project (AID 2304);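 further: 0% = vehicle and 100% = reference inhibitor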; details: P. falciparum 3D7 crude extract, LDH APAD/NBT absorbance; at 2 µM; active compounds read high
[4] = inhibition of 3D7 malaria parasite growth – strain 3D7 (AID 2306);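 further: 0% = DMSO wells and 100% = chloroquine plus artemisinin control wells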; details: P. falciparum 3D7 erythrocytic growth, LDH absorbance, 72 h; at 2 µM; active compounds read high
[5] = biological target: Calcium-dependent protein kinase 1 (Plasmodium falciparum (isolate 3D7)) (UniProt P62344); experiment: PfCDPK1 kinase inhibitors, biochemical, TCAMS library (AID 1159585; cut-off not given, nearly all actives have IC50 up to about 0.98 µM;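 further: inhibitors leave more ATP so luminescence rises with inhibition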); details: recombinant PfCDPK1, Kinase-Glo ATP depletion luminescence
[6] = biological target: Plasmodium falciparum protein kinase 6 (PK6, PF3D7_1337100) (UniProt Q8IDW1); experiment: PfPK6 kinase inhibitors, biochemical, TCAMS library (AID 1159586); details: recombinant PfPK6, Kinase-Glo ATP depletion luminescence
[7] = biological target: Protein kinase 7 (PK7), Plasmodium falciparum 3D7 (PF3D7_0213400) (UniProt Q7YTF7); experiment: inhibition of Plasmodium PK7 catalytic activity – biochemical, TCAMS antimalarial set, Kinase-Glo luminescence (AID 1159587); details: recombinant PfPK7, Kinase-Glo ATP depletion luminescence
[8] = biological target: Calcium-dependent protein kinase 4 (Plasmodium falciparum (isolate 3D7)) (UniProt Q8IBS5); experiment: PfCDPK4 kinase inhibitors, biochemical, TCAMS library (AID 1159588; cut-off not given, nearly all actives have IC50 up to about 0.91 µM); details: recombinant PfCDPK4, Kinase-Glo ATP depletion luminescence
Sequence of Calcium-dependent protein kinase 4 (Plasmodium falciparum (isolate 3D7)) (Q8IBS5 whole entry, looked up): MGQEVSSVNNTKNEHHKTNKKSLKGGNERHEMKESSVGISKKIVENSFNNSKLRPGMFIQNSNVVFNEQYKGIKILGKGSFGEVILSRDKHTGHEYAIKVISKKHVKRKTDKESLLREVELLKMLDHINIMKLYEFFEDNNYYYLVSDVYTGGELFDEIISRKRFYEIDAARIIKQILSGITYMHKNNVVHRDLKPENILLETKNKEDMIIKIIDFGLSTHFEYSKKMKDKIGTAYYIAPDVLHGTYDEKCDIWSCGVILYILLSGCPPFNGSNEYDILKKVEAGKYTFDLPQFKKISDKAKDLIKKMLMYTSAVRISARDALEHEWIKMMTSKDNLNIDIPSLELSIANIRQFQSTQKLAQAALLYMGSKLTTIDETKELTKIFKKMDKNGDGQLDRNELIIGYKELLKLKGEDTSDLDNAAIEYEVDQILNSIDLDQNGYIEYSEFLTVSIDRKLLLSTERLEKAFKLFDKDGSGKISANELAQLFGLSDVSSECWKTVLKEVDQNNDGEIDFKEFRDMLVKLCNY

Sequence of Plasmodium falciparum protein kinase 6 (PK6, PF3D7_1337100) (Q8IDW1 1-305): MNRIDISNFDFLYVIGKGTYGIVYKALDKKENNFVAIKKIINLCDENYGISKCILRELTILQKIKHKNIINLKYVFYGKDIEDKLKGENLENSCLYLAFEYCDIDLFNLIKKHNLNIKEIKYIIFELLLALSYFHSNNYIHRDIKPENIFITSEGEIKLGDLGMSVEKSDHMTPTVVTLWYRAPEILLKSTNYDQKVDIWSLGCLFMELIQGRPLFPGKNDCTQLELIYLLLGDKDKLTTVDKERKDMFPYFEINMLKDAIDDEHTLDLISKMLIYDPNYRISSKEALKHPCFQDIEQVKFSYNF
Sequence of Calcium-dependent protein kinase 1 (Plasmodium falciparum (isolate 3D7)) (P62344 whole entry, looked up): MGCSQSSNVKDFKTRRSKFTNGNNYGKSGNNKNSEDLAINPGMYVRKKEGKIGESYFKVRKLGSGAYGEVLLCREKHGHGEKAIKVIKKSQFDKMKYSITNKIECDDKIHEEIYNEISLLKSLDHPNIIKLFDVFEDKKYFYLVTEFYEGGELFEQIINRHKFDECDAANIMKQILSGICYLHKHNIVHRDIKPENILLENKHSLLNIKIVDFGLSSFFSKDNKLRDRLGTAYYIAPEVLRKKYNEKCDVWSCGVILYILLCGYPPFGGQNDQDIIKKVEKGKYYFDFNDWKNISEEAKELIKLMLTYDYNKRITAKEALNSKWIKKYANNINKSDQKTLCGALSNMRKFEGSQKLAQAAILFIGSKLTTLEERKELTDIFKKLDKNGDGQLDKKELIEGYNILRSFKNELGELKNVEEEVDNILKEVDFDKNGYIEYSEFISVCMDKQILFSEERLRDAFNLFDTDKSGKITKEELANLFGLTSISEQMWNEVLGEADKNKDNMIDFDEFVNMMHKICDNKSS
Sequence of L-lactate dehydrogenase (Plasmodium falciparum (isolate CDC / Honduras)) (Q27743 whole entry, looked up): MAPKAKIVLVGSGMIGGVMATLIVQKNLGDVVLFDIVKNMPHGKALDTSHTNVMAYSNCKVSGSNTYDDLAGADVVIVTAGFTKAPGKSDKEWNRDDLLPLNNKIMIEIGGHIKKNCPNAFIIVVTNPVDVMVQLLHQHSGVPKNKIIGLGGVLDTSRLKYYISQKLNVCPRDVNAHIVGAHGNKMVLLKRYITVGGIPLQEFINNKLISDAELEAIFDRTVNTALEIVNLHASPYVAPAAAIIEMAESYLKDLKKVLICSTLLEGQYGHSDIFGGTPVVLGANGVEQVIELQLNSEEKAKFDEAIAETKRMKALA
Sequence of Protein kinase 7 (PK7), Plasmodium falciparum 3D7 (PF3D7_0213400) (Q7YTF7 1-343): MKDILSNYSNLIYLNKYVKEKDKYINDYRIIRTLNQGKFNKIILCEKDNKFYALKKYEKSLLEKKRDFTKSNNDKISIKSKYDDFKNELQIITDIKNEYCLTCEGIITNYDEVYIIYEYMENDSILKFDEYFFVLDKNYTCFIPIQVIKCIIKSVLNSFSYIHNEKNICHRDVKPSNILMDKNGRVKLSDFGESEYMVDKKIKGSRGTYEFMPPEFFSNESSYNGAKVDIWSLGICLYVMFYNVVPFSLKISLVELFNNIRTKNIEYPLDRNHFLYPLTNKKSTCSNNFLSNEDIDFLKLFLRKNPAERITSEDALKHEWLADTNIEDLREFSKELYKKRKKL

Cc1ccccc1CNc1noc(-c2c(-c3ccccc3)noc2C)n1
inactive: inhibition [2] -4% | inhibition [3] -2% | outcome [5] | outcome [6] | outcome [7] | outcome [8]
active: growth inhibition [1] 70% | growth inhibition [4] 94%

COc1cc(NC(=O)N2CCOC(CCN3CCC4(CCc5ccccc54)CC3)(c3ccc(Cl)c(Cl)c3)C2)cc(OC)c1OC (stereo not given)
inactive: inhibition [2] 17% | inhibition [3] -4% | outcome [5] | outcome [6] | outcome [7] | outcome [8]
active: growth inhibition [1] 67% | growth inhibition [4] 94%

CNC(=O)C1Cc2c([nH]c3ccc(Br)cc23)C2(CCN(CCc3ccccc3)CC2)N1 (stereo not given)
inactive: inhibition [2] 15% | inhibition [3] -2% | outcome [5] | outcome [6] | outcome [7] | outcome [8]
active: growth inhibition [1] 60% | growth inhibition [4] 101%

Cc1ccc2c(c1[N+](=O)[O-])N=NCC2Oc1ccccc1 (stereo not given)
inactive: growth inhibition [1] 19% | inhibition [2] 16% | inhibition [3] -4% | outcome [5] | outcome [6] | outcome [7] | outcome [8]
active: growth inhibition [4] 91%

COc1ccc(NC(=O)[C@H](CC(C)C)Nc2cc(C)nc(NCCc3ccccc3OC)n2)cc1
active: growth inhibition [1] 68% | growth inhibition [4] 99%
inactive: inhibition [2] 9% | inhibition [3] -3% | outcome [5] | outcome [6] | outcome [7] | outcome [8]

Cc1ccc(NC(=O)C2CCC2)cc1-c1ccc(C(=O)NCC2CC2)cc1
inactive: growth inhibition [1] 3% | inhibition [2] 13% | inhibition [3] 3% | outcome [5] | outcome [6] | outcome [7] | outcome [8]
active: growth inhibition [4] 98%

Cc1cc(N2CCOCC2)nc2ccc(NC(=O)c3cccc([N+](=O)[O-])c3)cc12
active: growth inhibition [4] 97%
inactive: growth inhibition [1] 37% | inhibition [2] 0% | inhibition [3] 0% | outcome [5] | outcome [6] | outcome [7] | outcome [8]

Cc1nc2ccc3nc(NC(=O)c4ccno4)sc3c2s1
inactive: inhibition [2] 6% | inhibition [3] 1% | outcome [5] | outcome [6] | outcome [7] | outcome [8]
active: growth inhibition [1] 97% | growth inhibition [4] 99%

Cc1ccc(Nc2nccc(Nc3ccc4c(C)[nH]nc4c3)n2)cc1F
inactive: growth inhibition [1] 1% | inhibition [2] 6% | inhibition [3] 4% | outcome [5] | outcome [6] | outcome [7] | outcome [8]
active: growth inhibition [4] 95%

CC(C)[C@H](NCC(=O)c1ccccc1)C(=O)O
active: growth inhibition [4] 99%
inactive: growth inhibition [1] 0% | inhibition [2] 6% | inhibition [3] -3% | outcome [5] | outcome [6] | outcome [7] | outcome [8]

COc1cc(NC(=O)c2sc(-c3ccc(Cl)cc3)cc2NC(=O)CN2CCCC2)ccc1OCCN1CCCC1
inactive: inhibition [2] 29% | inhibition [3] 3% | outcome [5] | outcome [6] | outcome [7] | outcome [8]
active: growth inhibition [1] 79% | growth inhibition [4] 86%

Nc1ccc(-c2ccc3ccnc(N)c3c2)cc1
active: growth inhibition [1] 68% | growth inhibition [4] 102%
inactive: inhibition [2] 38% | inhibition [3] -1% | outcome [5] | outcome [6] | outcome [7] | outcome [8]

CC12CN3CC(C)(CN(C1)C3c1cc(Br)ccc1O)C2O (stereo not given)
active: growth inhibition [4] 98%
inactive: growth inhibition [1] 2% | inhibition [2] 5% | inhibition [3] -3% | outcome [5] | outcome [6] | outcome [7] | outcome [8]

Cc1cccc2[nH]c(-c3cccc(-c4cccc(CNCCNC(=O)c5ccnn5C)c4)c3)nc12
inactive: inhibition [2] 26% | inhibition [3] -3% | outcome [5] | outcome [6] | outcome [7] | outcome [8]
active: growth inhibition [1] 71% | growth inhibition [4] 100%

COc1cccc(OC2CCN(C(=O)c3ccc(-c4ccc(N5CCCC5=O)cc4C)cc3)CC2)c1
inactive: inhibition [2] 42% | inhibition [3] -3% | outcome [5] | outcome [6] | outcome [7] | outcome [8]
active: growth inhibition [1] 80% | growth inhibition [4] 85%

O=C(/C=C/c1ccc(Cl)c(Cl)c1)NCCCCCCN1CCCN(C(=O)Nc2ccc(F)c(F)c2)CC1
active: inhibition [2] 72% | growth inhibition [4] 89%
inactive: growth inhibition [1] 2% | inhibition [3] 4% | outcome [5] | outcome [6] | outcome [7] | outcome [8]

CN1CCN(CCCN(Cc2ccc(-c3ccc(CNCc4ccc5c(c4)OCO5)cc3)cc2)C(=O)CCC2CCCC2)CC1
inactive: inhibition [3] 8% | outcome [5] | outcome [6] | outcome [7] | outcome [8]
active: growth inhibition [1] 85% | inhibition [2] 55% | growth inhibition [4] 99%

Cc1nn(CC(C)C)c2sc(C(=O)Nc3nc(-c4ccccn4)cs3)cc12
inactive: inhibition [2] 29% | inhibition [3] 1% | outcome [5] | outcome [6] | outcome [7] | outcome [8]
active: growth inhibition [1] 67% | growth inhibition [4] 96%

CCNc1cc(C(=O)N[C@@H](Cc2ccccc2)[C@H](O)CNC2(CCC(C)C)CC2)cc(N2CCCCS2(=O)=O)c1
active: growth inhibition [1] 52% | growth inhibition [4] 90%
inactive: inhibition [2] 6% | inhibition [3] 2% | outcome [5] | outcome [6] | outcome [7] | outcome [8]

CCOC(=O)c1c(-c2ccccc2)[nH]c2c(sc3ccccc32)c1=O
active: growth inhibition [1] 65% | growth inhibition [4] 97%
inactive: inhibition [2] 2% | inhibition [3] -5% | outcome [5] | outcome [6] | outcome [7] | outcome [8]

CCc1cccc(-n2c(=O)c3cccnc3n2CC(=O)NCc2ccccc2Cl)c1
active: growth inhibition [4] 98%
inactive: growth inhibition [1] 19% | inhibition [2] 25% | inhibition [3] -8% | outcome [5] | outcome [6] | outcome [7] | outcome [8]

Cc1ccc2nc(C)cc(NN=Cc3ccc([N+](=O)[O-])cc3)c2c1
active: growth inhibition [4] 102%
inactive: growth inhibition [1] 15% | inhibition [2] 10% | inhibition [3] 3% | outcome [5] | outcome [6] | outcome [7] | outcome [8]

O=C(NC1CCN(CCN2CCC(c3c[nH]c4ccccc34)CC2)CC1)c1ccc(-c2ccc(C(F)(F)F)cc2)cc1
active: growth inhibition [1] 100% | inhibition [2] 100% | growth inhibition [4] 99%
inactive: inhibition [3] 4% | outcome [5] | outcome [6] | outcome [7] | outcome [8]

CCCC(=O)NC(c1ccc(C)cc1)c1ccc2cccnc2c1O (stereo not given)
active: inhibition [2] 52% | growth inhibition [4] 88%
inactive: growth inhibition [1] 45% | inhibition [3] -4% | outcome [5] | outcome [6] | outcome [7] | outcome [8]

CCCC(C)NC[C@@H](O)[C@H](Cc1ccccc1)NC(=O)c1cc(C2CCCC2)cc(N2CCCCS2(=O)=O)c1 (stereo not given in full)
active: growth inhibition [1] 99% | growth inhibition [4] 98%
inactive: inhibition [2] 8% | inhibition [3] 3% | outcome [5] | outcome [6] | outcome [7] | outcome [8]

COc1ccc(CNc2ncc(-c3ccsc3)c(-c3nccs3)n2)cc1OC
inactive: inhibition [2] 10% | inhibition [3] -1% | outcome [5] | outcome [6] | outcome [7] | outcome [8]
active: growth inhibition [1] 69% | growth inhibition [4] 86%

O=C(/C=C/c1ccccc1Cl)Nc1ccc(Br)c(OCCN2CCN(CCN3CCOCC3)CC2)c1
inactive: inhibition [2] 22% | inhibition [3] -3% | outcome [5] | outcome [6] | outcome [7] | outcome [8]
active: growth inhibition [1] 91% | growth inhibition [4] 98%

FC(F)(F)c1ccccc1OCc1cc(-c2ccncc2)c(COc2ccccc2C(F)(F)F)cc1C1=CCNCC1
inactive: inhibition [2] 31% | inhibition [3] -2% | outcome [5] | outcome [6] | outcome [7] | outcome [8]
active: growth inhibition [1] 81% | growth inhibition [4] 98%

COc1cc(-c2nc(-c3ccccc3)c(-c3ccccc3)[nH]2)ccc1OCCN(C)C
active: growth inhibition [1] 100% | growth inhibition [4] 101%
inactive: inhibition [2] -8% | inhibition [3] 5% | outcome [5] | outcome [6] | outcome [7] | outcome [8]

Fc1ccc(COc2ccc(Nc3ncnc4ccc(I)cc34)cc2Cl)cc1
active: growth inhibition [4] 86%
inactive: growth inhibition [1] 30% | inhibition [2] 28% | inhibition [3] -5% | outcome [5] | outcome [6] | outcome [7] | outcome [8]

Cc1cc(C(=O)OCC(N)=O)c(C)n1-c1ccc(F)cc1
active: growth inhibition [1] 96% | growth inhibition [4] 97%
inactive: inhibition [2] -12% | inhibition [3] 1% | outcome [5] | outcome [6] | outcome [7] | outcome [8]

c1cc(CN2CCN(c3ccncc3)CC2)cc(-c2cccc(-c3nc4ccccc4[nH]3)c2)c1
active: growth inhibition [1] 98% | growth inhibition [4] 102%
inactive: inhibition [2] 35% | inhibition [3] 3% | outcome [5] | outcome [6] | outcome [7] | outcome [8]

CNCCNCc1ccc(-c2ccc(-c3nc4ccccc4[nH]3)s2)cc1
active: growth inhibition [4] 99%
inactive: growth inhibition [1] 15% | inhibition [2] 11% | inhibition [3] 5% | outcome [5] | outcome [6] | outcome [7] | outcome [8]

COc1ccc2nccc([C@@H](O)CN3CCC(NC(=O)C(=Cc4ccc(C#N)cc4)c4ccc(-c5ccccc5)cc4)CC3)c2c1
inactive: inhibition [2] 5% | inhibition [3] -5% | outcome [5] | outcome [6] | outcome [7] | outcome [8]
active: growth inhibition [1] 84% | growth inhibition [4] 101%

Cc1cccc2sc(N(CCCn3ccnc3)C(=O)C=Cc3cccs3)nc12
active: growth inhibition [4] 91%
inactive: growth inhibition [1] 9% | inhibition [2] -6% | inhibition [3] 2% | outcome [5] | outcome [6] | outcome [7] | outcome [8]

O=C(c1cc2nc3c(c(C(F)(F)F)n2n1)CCc1ccccc1-3)N1CCN2CCCC2C1 (stereo not given)
active: growth inhibition [4] 94%
inactive: growth inhibition [1] 3% | inhibition [2] -8% | inhibition [3] 0% | outcome [5] | outcome [6] | outcome [7] | outcome [8]

COc1ccc(CNC2CCCC2)cc1-c1ccc(S(=O)(=O)NCCN2CCCC2)s1
inactive: growth inhibition [1] 17% | inhibition [2] 17% | inhibition [3] -3% | outcome [5] | outcome [6] | outcome [7] | outcome [8]
active: growth inhibition [4] 96%

Nc1nccc2ccc(-c3ccc(Oc4ccccc4)cc3)cc12
active: growth inhibition [1] 80% | growth inhibition [4] 98%
inactive: inhibition [2] 36% | inhibition [3] -3% | outcome [5] | outcome [6] | outcome [7] | outcome [8]

CC(C)CNC(=O)c1ccnc(-c2ccc(CNCCCc3ccccc3)cc2)c1
inactive: growth inhibition [1] 22% | inhibition [2] 12% | inhibition [3] -3% | outcome [5] | outcome [6] | outcome [7] | outcome [8]
active: growth inhibition [4] 99%

Cc1ccc2[nH]cc(/C=C/C(=O)NC3CCC(CCN4CCc5ccc(C#N)cc5CC4)CC3)c2c1 (stereo not given)
active: growth inhibition [4] 93%
inactive: growth inhibition [1] 49% | inhibition [2] 11% | inhibition [3] -4% | outcome [5] | outcome [6] | outcome [7] | outcome [8]
